The campaign covered roughly 72,000 compounds. About 350 (0.49%) were called active. Shown is part of a subset that was picked to be rich in actives. Values without a mark were called inactive.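 How the source made its calls: active means activity remaining at or below 50% of control, provided the compound also passes the data quality filters; inactive means the rest, including low values that fail the filters.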

The target in the experiment is Ubiquitin carboxyl-terminal hydrolase BAP1 (Homo sapiens) (UniProt Q92560). Nature of the experiment: BAP1 ubiquitin hydrolase activity blockers – biochemical, Ub-AMC fluorescence, kinetic, primary screen (AID 436).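 Further: 100% = DMSO wells rate and 0% = substrate alone blank rate.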 To be noted: recombinant BAP1, Ub-AMC hydrolysis fluorescence kinetic; at 20 µM; active compounds read low.
Ubiquitin carboxyl-terminal hydrolase BAP1 (Homo sapiens), sequence (Q92560 whole entry, looked up): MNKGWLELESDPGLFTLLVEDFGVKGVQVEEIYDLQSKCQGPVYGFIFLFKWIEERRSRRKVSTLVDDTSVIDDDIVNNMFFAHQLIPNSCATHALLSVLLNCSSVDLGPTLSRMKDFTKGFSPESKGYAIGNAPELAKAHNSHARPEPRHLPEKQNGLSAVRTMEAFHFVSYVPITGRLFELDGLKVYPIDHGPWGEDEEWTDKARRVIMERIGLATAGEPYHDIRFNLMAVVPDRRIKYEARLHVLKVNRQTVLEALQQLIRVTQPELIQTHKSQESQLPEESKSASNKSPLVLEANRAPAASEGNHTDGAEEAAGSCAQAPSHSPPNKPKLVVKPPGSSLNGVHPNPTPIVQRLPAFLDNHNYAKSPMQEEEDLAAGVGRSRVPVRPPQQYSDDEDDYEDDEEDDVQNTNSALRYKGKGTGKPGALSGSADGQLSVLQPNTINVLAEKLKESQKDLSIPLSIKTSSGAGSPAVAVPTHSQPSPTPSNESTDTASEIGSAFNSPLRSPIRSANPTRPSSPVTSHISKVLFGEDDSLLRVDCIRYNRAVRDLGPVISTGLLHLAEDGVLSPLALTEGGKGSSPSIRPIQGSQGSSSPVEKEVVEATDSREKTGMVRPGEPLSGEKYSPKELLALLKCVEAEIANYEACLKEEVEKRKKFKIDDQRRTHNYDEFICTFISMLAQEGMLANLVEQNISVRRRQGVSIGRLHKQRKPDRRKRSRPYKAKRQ
In the case of `Cc1c(Cc2ccccc2)c(=O)oc2c(C)c(OC(C)C)ccc12`, the activity remaining (% of control) was 64.3%.
In the case of `Cc1cc(C)nc(NS(=O)(=O)c2ccc(NC(=O)c3ccc(F)cc3)cc2)n1` it was 67.2%; in that of `CC(=O)CCN1C(=O)C(=O)c2ccccc21`, 83.2%.
With `O=C(Nc1cc2cccc([N+](=O)[O-])c2oc1=O)c1ccccc1[N+](=O)[O-]` the figure was 61.5%; with `CCOC(=O)c1ccc2nc(C34CC5CC(CC(C5)C3)C4)ccc2c1`, 126%.
On to `O=c1oc2ccccc2cc1-c1nnc(-c2ccccc2)o1`, for which the activity remaining (% of control) was 380%.
In the case of `N#Cc1cccc2c1-c1ccc([N+](=O)[O-])cc1C2=O` it was 96.3%; in that of `COC(=O)c1ccc(C(=O)Nc2cccc3c2C(=O)c2ccccc2C3=O)cc1`, 177%.
With `CC(C)C(O)(c1ccccc1)c1cc[n+](C)cc1` (stereo not given) the figure was 229%; with `Cc1c(N=Cc2cc(Br)ccc2O)c(=O)n(-c2ccccc2)n1C`, 106%; with `C=CCn1c2ccccc2c2nnc(SC(CC)C(=O)Nc3nc(C)c(C(=O)OCC)s3)nc21` (stereo not given), 42% (active).
In the case of `Cn1c(=N)n(CC(=O)c2ccco2)c2ccccc21` it was 76.8%.
On to `CCOC(=O)c1c(N=c2oc3ccccc3cc2C(=O)Nc2ccc(F)cc2)sc(C)c1C`, for which the activity remaining (% of control) is 63.1%.
With `CCOc1ccc(C(=O)Nc2cccc(C(=O)Nc3cccc4ccccc34)c2)cc1[N+](=O)[O-]` the figure was 71.1%; with `CCOC(=O)C1C(=O)C=C(C=Cc2cccs2)CC1c1ccccc1` (stereo not given), 107%.
For the compound `COc1ccc2cc(C(=O)Nc3cccc(C(F)(F)F)c3)c(=N)oc2c1`, the activity remaining (% of control) was 72.3%.
In the case of `CC(C)(C)C(=O)Nc1ccc(C(=O)Nc2ccc(Sc3ccc([N+](=O)[O-])cc3)cc2)cc1` it was 57.4%; in that of `O=C(Nc1nc2c(s1)C(=O)CCC2)c1ccccc1Cl`, 51.9%.
In the case of `COc1ccc(C(=O)Nc2ccc3oc(-c4ccc(C)cc4)nc3c2)cc1[N+](=O)[O-]` it was 77%; in that of `Cc1ccc(S(=O)(=O)Nc2cccc(F)c2)cc1C(=O)O`, 98.5%.
On to `O=C(Nc1cccnc1)c1ccc(Cl)c([N+](=O)[O-])c1`, for which the activity remaining (% of control) was 66%.
In the case of `CCC(C)(C)n1nnnc1C(c1cccs1)N1CCN(Cc2ccccc2)CC1` (stereo not given) it was 85.8%.
With `O=C(CSc1nc2sc3c(c2c(=O)[nH]1)CCCC3)NCc1ccccn1` the figure was 170%; with `CCc1ccc2oc(-c3cccc(NC(=O)c4ccccc4Br)c3)nc2c1`, 56.4%; with `Cc1nnc2sc(-c3ccco3)nn12`, 63.2%.
In the case of `Fc1ccc2nc(Nc3nc4c(s3)CCCC4)sc2c1` it was 43.8% (active); in that of `COc1ccc(C(=O)Nc2nc3c(ccc4ccccc43)s2)c(OC)c1`, 480%.
As for `O=C(CC(=O)Nc1ccc2c(c1)Cc1cc([N+](=O)[O-])ccc1-2)Nc1ccc2c(c1)Cc1cc([N+](=O)[O-])ccc1-2`, the activity remaining (% of control) was 74%.
In the case of `CCC(=O)OCC1OC(n2ccc(=O)[nH]c2=O)CC1OC(=O)CC` (stereo not given) it was 130%; in that of `O=c1c2ccccc2nc(CSc2nnnn2-c2ccccc2)n1-c1ccccc1`, 37.5% (active).
In the case of `O=C(Nc1nc2ccccc2s1)C1CC(=O)N(c2ccccc2Cl)C1` (stereo not given) it was 204%; in that of `CCN(CC)S(=O)(=O)c1ccc(C(=O)Nc2nc3c(s2)C(=O)CC(C)(C)C3)cc1`, 55.1%.
In the case of `CC1=C(C(=O)OC(C)C)C(c2ccc(O)c([N+](=O)[O-])c2)C2=C(CCCC2=O)N1` (stereo not given) it was 90.5%.
Turning to `COc1ccc(NC(=O)c2sc(-c3ccccc3)nc2C)cc1`, the activity remaining (% of control) was 117%.
In the case of `CC1=C(C(=O)OCc2ccccc2)C(c2ccccc2I)NC(=O)N1C` (stereo not given) it was 104%.
In the case of `COc1ccc(C(=O)Nc2c[nH]c(=O)[nH]c2=O)cc1OC` it was 54.8%.
With `Cc1cc(C)cc(NC(=O)CCN2C(=O)c3ccccc3C2=O)c1` the figure was 49.9%.
As to `COc1ccc(C(=O)Nc2cccc(C)n2)cc1[N+](=O)[O-]`, the activity remaining (% of control) was 80.8%.
In the case of `Cc1ccc(C=Cc2ccncc2)cc1`, the activity remaining (% of control) is 139%.
In the case of `COc1ccc(OC)c(NC(=O)c2cc(Cl)ccc2[N+](=O)[O-])c1` it was 90.2%; in that of `CC(=O)NCCN1C(=O)C(=O)/C(=C(/O)c2ccc(Cl)cc2)C1c1ccccc1F` (stereo not given), 108%.
In the case of `Cc1cc(=O)oc2cc(OC(=O)c3ccc([N+](=O)[O-])cc3Cl)ccc12` it was 479%; in that of `Cc1cc(Br)ccc1N1C(=O)C2CCCCC2C1=O` (stereo not given), 93.8%.
With `NC(=O)c1c(NC(=O)CCCCCN2C(=O)c3ccccc3C2=O)sc2c1CCC2` the figure was 140%.
`CC1=C(C(=O)OCCc2ccccc2)C(c2ccc([N+](=O)[O-])cc2)NC(=O)N1C` (stereo not given): the activity remaining (% of control) was 72.8%.
With `COc1ccc(CCNC(=O)c2cccc([N+](=O)[O-])c2C)cc1` the figure was 86.2%; with `O=C(OCCN1C(=O)c2ccccc2C1=O)c1ccc([N+](=O)[O-])cc1`, 90.6%; with `Brc1ccc(-c2nc3ccccc3nc2-c2ccccc2)cc1`, 66.2%.
With `O=C1NCCCC1C1=NC(CO)(CO)CO1` (stereo not given) the figure was 82.8%.
Take `NC(=O)c1ccccc1NC(=O)COc1ccc([N+](=O)[O-])cc1`: the activity remaining (% of control) is 138%.
With `O=C1CC(Nc2ccc3ccccc3c2)C(=O)N1c1ccccc1` (stereo not given) the figure was 163%.
Regarding `O=C1C2C3C=CC(O3)C2C(=O)N1c1ccc(Br)cc1[N+](=O)[O-]` (stereo not given), the activity remaining (% of control) is 77.6%.
Take `COc1ccc(C2C(N3C(=O)c4cccc([N+](=O)[O-])c4C3=O)C(=O)N2c2ccc(C)c(C)c2)cc1OC` (stereo not given): the activity remaining (% of control) is 85.8%.
On to `O=C(Nc1ccccc1F)c1ccc([N+](=O)[O-])cc1Cl`, for which the activity remaining (% of control) was 205%.
With `CCOC(=O)c1c(NC(=O)c2cccnc2)sc2c1CCCC2` the figure was 131%; with `O=C(O)CCCC(=O)NC1=NCCS1`, 91.1%.
In the case of `CN1C(=O)C(=O)/C(=C(/O)c2ccc(F)cc2)C1c1ccc(F)cc1` (stereo not given) it was 58.4%; in that of `O=C(Nc1ccc(-c2cn3ccccc3n2)cc1)c1ccc(Br)cc1`, 63.1%; in that of `Cc1ccc[n+](CC(=O)c2ccc(Cl)cc2)c1C`, 57.4%.
As for `CCN(CC)c1ccc2cc(-c3nc4ccc(Cl)cc4[nH]3)c(=O)oc2c1`, the activity remaining (% of control) was 278%.
With `COc1ccc(NC(=O)c2cc3ccccc3oc2=O)cc1Cl` the figure was 75.5%; with `Cc1cccc2cc(CN(Cc3cccs3)C(c3nnnn3C3CCCC3)C(C)C)c(=O)[nH]c12` (stereo not given), 57.3%.
With `S=c1[nH]nc(COc2ccccc2)o1` the figure was 52.5%.
In the case of `FC(F)(F)c1nnc2sc(-c3ccco3)nn12`, the activity remaining (% of control) is 92.7%.
With `O=C(Nc1ccc(-c2nc3ccccc3o2)cc1)c1ccc(S(=O)(=O)N2CCCCC2)cc1` the figure was 288%.

(Values after PubChem BioAssay AID436 (Emory University Molecular Libraries Screening Center, 2006).)
